The values below come from PubChem BioAssay (EPA / NIEHS).

The target of assay [1] is human Sirtuin 2 (SIRT2), SIRT2 (gene 22933) (UniProt Q8IXJ6). As to the kind of experiment: NVS_ENZ_hSIRT2: NovaScreen (NVS) Enzymatic Assay for human Sirtuin 2 (SIRT2) (AID 2283217). The gist of the method:
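Single-point duplicate screen at 25 uM, then concentration-response (max 50 uM) for chemicals passing threshold. Enzyme activity of recombinant human SIRT2 measured after 1 hr by fluorescence with mobility-shift separation of product; DMSO baseline.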

Assay [2] concerns the target human Sirtuin 1 (SIRT1), SIRT1 (gene 23411) (UniProt Q96EB6). As to the kind of experiment: NVS_ENZ_hSIRT1: NovaScreen (NVS) Enzymatic Assay for human Sirtuin 1 (SIRT1) (AID 2283219). The gist of the method:
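Cell-free recombinant SIRT1 with a fluorescent substrate; substrate and product separated by electrophoretic mobility shift and read by fluorescence intensity, 1 h after dosing. Primary screen at 25 uM in duplicate; hits re-run in concentration-response up to 50 uM, relative to DMSO.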

Assay [3] has as its target human Sirtuin 3 (SIRT3), SIRT3 (gene 23410) (UniProt Q9NTG7). As to the kind of experiment: NVS_ENZ_hSIRT3: NovaScreen (NVS) Enzymatic Assay for human Sirtuin 3 (SIRT3) (AID 2283222). A digest of the protocol: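 Cell-free enzyme assay with recombinant protein and fluorescent substrate, product separated by electrophoretic mobility shift; read 1 hour after dosing. Screened in duplicate at 25 uM, then singleton concentration-response up to 50 uM; loss of signal versus DMSO.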

For assay [4], the target named is rabbit Imidazoline 2 Central (I2C), CKB (gene 100009085) (UniProt P00567). As to the kind of experiment: NVS_ENZ_rabI2C: NovaScreen (NVS) Enzymatic Assay for rabbit Imidazoline 2 Central (I2C) (AID 2283228). The gist of the method:
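Rabbit brain membranes, cell-free; readout by filter-based scintillation counting 1.5 hours after dosing, loss of signal vs DMSO. Initial duplicate test at 25 uM, then concentration-response with 50 uM top concentration.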

In assay [5] the target is human Vascular Endothelial Growth Factor Receptor 3 (VEGFR3), FLT4 (gene 2324) (UniProt P35916). As to the kind of experiment: NVS_ENZ_hVEGFR3: NovaScreen (NVS) Enzymatic Assay for human Vascular Endothelial Growth Factor Receptor 3 (VEGFR3) (AID 2283229). The gist of the method: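 Chemicals first run in duplicate at 25 uM, with actives re-tested in concentration series to a top of 50 uM. Recombinant VEGFR3 activity measured after 1 h via fluorescence with mobility-shift product separation; inhibition fitted relative to DMSO.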

Assay [6] has as its target human Vascular Endothelial Growth Factor Receptor 2 (VEGFR2), KDR (gene 3791) (UniProt P35968). As to the kind of experiment: NVS_ENZ_hVEGFR2: NovaScreen (NVS) Enzymatic Assay for human Vascular Endothelial Growth Factor Receptor 2 (VEGFR2) (AID 2283230). The gist of the method: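 Cell-free recombinant VEGFR2 kinase, fluorescent substrate with electrophoretic mobility-shift separation; read 1 h after dosing. Screened at 25 uM in duplicate, hits to concentration-response up to 50 uM; loss-of-signal versus DMSO.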

Assay [7] deals with Adenosine receptor A1 (Bos taurus) (UniProt P28190). As to the kind of experiment: NVS_GPCR_bAdoR_NonSelective: NovaScreen (NVS) G Protein-Coupled Receptor Assay for bovine Adenosine Receptor (AdoR), Non-selective Binding (AID 2283244). A digest of the protocol:
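Cell-free binding with membranes from bovine striatum: radioligand displaced by test chemical, read after 1 h by filtration and scintillation. Single-point 25 uM duplicate primary, 50 uM top concentration in follow-up curves, DMSO baseline.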

Assay [8] relates to guinea pig Muscarinic, Peripheral (Mperiperal) Receptor, Non-selective Binding, gene 100379235. As to the kind of experiment: NVS_GPCR_gMPeripheral_NonSelective: NovaScreen (NVS) G Protein-Coupled Receptor Assay for guinea pig Muscarinic, Peripheral (Mperiperal) Receptor, Non-selective Binding (AID 2283250). The gist of the method: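 Screened in duplicate at 25 uM, hits retested in concentration series to 50 uM max, using bladder membrane radioligand displacement from guinea pig. Filtration and scintillation counting 1 h post-dose, fitted relative to DMSO.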

The target in assay [9] is human Vascular Endothelial Growth Factor Receptor 1 (VEGFR1), FLT1 (gene 2321) (UniProt P17948). As to the kind of experiment: NVS_ENZ_hVEGFR1: NovaScreen (NVS) Enzymatic Assay for human Vascular Endothelial Growth Factor Receptor 1 (VEGFR1) (AID 2283226). A digest of the protocol:
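Kinase activity of recombinant human VEGFR1 was read by fluorescence after electrophoretic separation of product from substrate, 1 h post-dosing; initial duplicate single-point testing at 25 uM, followed by concentration-series follow-up, with DMSO as baseline.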

Assay [10] concerns the target rat Constitutive Nitric Oxide Synthase (CNOS), Nos1 (gene 24598) (UniProt P29476). As to the kind of experiment: NVS_ENZ_rCNOS: NovaScreen (NVS) Enzymatic Assay for rat Constitutive Nitric Oxide Synthase (CNOS) (AID 2283236). A digest of the protocol:
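Single 25 uM duplicate screen, then concentration series to 50 uM for chemicals meeting threshold. Rat brain membrane-derived CNOS activity detected radiometrically by filtration and scintillation counting, 1 h after compound addition; DMSO as baseline.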

For assay [11], the target named is human Serotonin, 5-Hydroxytryptamine Receptor 2A (5HT2A), HTR2A (gene 3356) (UniProt P28223). As to the kind of experiment: NVS_GPCR_h5HT2A: NovaScreen (NVS) G Protein-Coupled Receptor Assay for human Serotonin, 5-Hydroxytryptamine Receptor 2A (5HT2A) (AID 2283249). The gist of the method:
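Radioligand displacement on human cortex tissue extract, counted by filtration and scintillation 1.5 h post-dosing. Initial single-concentration screen at 25 uM in duplicate, concentration series in follow-up; DMSO as baseline.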

For assay [12], the system named is guinea pig Leukotriene B4 Receptor (LTB4), gene 100379538. As to the kind of experiment: NVS_GPCR_gLTB4: NovaScreen (NVS) G Protein-Coupled Receptor Assay for guinea pig Leukotriene B4 Receptor (LTB4) (AID 2283247). The gist of the method: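 Membranes from guinea pig spleen incubated 2 h with radioligand and compound; bound counts measured by filtration and scintillation. Screened first at 25 uM in duplicate, then actives titrated to a 50 uM top concentration relative to DMSO.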

Assay [13] concerns the target guinea pig Leukotriene D4 Receptor (LTD4), CYSLTR1 (gene 100135514) (UniProt Q2NNR5). As to the kind of experiment: NVS_GPCR_gLTD4: NovaScreen (NVS) G Protein-Coupled Receptor Assay for guinea pig Leukotriene D4 Receptor (LTD4) (AID 2283248). A digest of the protocol: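 Guinea pig lung membrane preparation; bound radioligand measured by filter scintillation after 1 h, loss of signal versus DMSO marking displacement. Compounds tested at 25 uM in duplicate, hits retested to max 50 uM.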

Assay [14] concerns the target human SRC Proto-Oncogene, Non-receptor Tyrosine Kinase (SRC), SRC (gene 6714) (UniProt P12931). As to the kind of experiment: NVS_ENZ_hSRC: NovaScreen (NVS) Enzymatic Assay for human SRC Proto-Oncogene, Non-receptor Tyrosine Kinase (SRC) (AID 2283223). The gist of the method:
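Compounds passing 30% inhibition at 25 uM (duplicate) were titrated to a top concentration of 50 uM. Enzyme activity read by fluorescence with mobility-shift substrate/product separation after 1 h; DMSO baseline.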

Assay [15] concerns the target sheep Cyclooxygenase-1 (Cox1), PTGS1 (gene 443551) (UniProt P05979). As to the kind of experiment: NVS_ENZ_oCOX1: NovaScreen (NVS) Enzymatic Assay for sheep Cyclooxygenase-1 (Cox1) (AID 2283239).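 Further: actives reduce cyclooxygenase activity so potencies are for inhibitors.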 The gist of the method: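 Colorimetric enzyme readout using sheep seminal-vesicle cyclooxygenase-1, measured 0.66 h post-dosing. Single-concentration duplicates at 25 uM first, then concentration series for actives, with DMSO as baseline and plate controls.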

A short description of assay [16]: NVS_GPCR_bNPY_NonSelective: NovaScreen (NVS) G Protein-Coupled Receptor Assay for bovine Neuropeptide Y (NPY) Receptor, Non-selective Binding (AID 2283245). The gist of the method: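 Displacement of radioligand from bovine hippocampal membrane receptors, read by filtration and scintillation counting after 1 hour. Concentration-response to a top of 50 uM followed a 25 uM duplicate primary screen. Loss of signal versus DMSO.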

The target of assay [17] is human Tropomyosin Receptor Kinase A (TRKA), NTRK1 (gene 4914) (UniProt P04629). As to the kind of experiment: NVS_ENZ_hTrkA: NovaScreen (NVS) Enzymatic Assay for human Tropomyosin Receptor Kinase A (TRKA) (AID 2283224). A digest of the protocol: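 Compounds were screened at 25 uM in duplicate, then concentration series to a 50 uM top for those meeting threshold (e.g. 30% inhibition). Enzyme was recombinant human TrkA, incubated 1 h. Product formation was quantified by fluorescence after mobility-shift separation.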

SMILES strings stand for the structures. Results filed as inconclusive are left out. The source made the active and inactive calls. How the source made its calls: active means hit-call score of the fitted dose curve at least 0.9, where 1 is the maximum; inconclusive means response in the unintended direction; inactive means score below 0.9.

Adenosine receptor A1 (Bos taurus), sequence (P28190 whole entry, looked up): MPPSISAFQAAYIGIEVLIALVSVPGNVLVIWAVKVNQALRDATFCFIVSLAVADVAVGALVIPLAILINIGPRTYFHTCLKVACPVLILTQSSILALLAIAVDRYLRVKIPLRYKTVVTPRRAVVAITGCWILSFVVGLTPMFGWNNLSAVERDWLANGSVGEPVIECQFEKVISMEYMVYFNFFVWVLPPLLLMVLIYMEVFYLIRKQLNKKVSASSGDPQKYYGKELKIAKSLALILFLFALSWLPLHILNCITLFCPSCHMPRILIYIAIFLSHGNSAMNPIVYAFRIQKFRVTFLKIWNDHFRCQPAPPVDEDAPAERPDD
rat Constitutive Nitric Oxide Synthase (CNOS), Nos1 (gene 24598), sequence (P29476 whole entry, looked up): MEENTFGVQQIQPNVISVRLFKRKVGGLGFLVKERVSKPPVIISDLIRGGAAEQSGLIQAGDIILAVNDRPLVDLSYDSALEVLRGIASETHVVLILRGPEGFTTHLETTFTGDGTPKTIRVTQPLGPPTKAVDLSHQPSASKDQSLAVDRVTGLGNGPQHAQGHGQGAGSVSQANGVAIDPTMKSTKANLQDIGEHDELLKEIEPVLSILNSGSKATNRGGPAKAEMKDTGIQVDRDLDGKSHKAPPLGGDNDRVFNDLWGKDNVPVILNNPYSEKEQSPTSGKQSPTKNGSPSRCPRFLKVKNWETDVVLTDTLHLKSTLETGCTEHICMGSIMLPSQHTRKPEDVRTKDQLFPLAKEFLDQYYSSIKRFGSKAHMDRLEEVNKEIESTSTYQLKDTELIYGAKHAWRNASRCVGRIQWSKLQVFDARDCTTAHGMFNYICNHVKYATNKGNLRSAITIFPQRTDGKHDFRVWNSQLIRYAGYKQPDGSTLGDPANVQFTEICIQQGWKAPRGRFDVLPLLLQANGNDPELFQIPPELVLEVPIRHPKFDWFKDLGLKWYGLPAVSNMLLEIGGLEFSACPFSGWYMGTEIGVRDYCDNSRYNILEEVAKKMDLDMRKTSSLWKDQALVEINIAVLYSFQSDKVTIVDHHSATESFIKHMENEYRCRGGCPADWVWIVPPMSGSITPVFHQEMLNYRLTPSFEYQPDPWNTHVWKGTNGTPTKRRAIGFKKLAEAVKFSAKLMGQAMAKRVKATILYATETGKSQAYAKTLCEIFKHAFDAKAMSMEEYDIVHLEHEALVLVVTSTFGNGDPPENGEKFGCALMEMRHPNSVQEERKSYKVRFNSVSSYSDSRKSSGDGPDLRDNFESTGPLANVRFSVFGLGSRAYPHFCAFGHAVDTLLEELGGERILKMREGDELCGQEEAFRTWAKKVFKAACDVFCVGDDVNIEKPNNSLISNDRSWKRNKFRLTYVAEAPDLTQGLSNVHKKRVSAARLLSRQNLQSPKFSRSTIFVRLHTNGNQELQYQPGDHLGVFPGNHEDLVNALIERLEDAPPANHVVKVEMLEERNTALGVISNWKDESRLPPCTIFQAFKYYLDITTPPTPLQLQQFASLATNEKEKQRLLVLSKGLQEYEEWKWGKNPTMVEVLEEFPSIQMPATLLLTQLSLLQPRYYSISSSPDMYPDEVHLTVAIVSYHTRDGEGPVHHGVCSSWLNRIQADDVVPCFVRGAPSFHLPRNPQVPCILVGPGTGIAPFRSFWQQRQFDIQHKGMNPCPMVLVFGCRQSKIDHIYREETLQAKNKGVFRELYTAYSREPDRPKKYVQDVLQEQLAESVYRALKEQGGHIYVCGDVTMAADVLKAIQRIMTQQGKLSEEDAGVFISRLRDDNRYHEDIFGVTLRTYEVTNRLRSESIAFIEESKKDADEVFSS
human Vascular Endothelial Growth Factor Receptor 2 (VEGFR2), KDR (gene 3791), sequence (P35968 whole entry, looked up): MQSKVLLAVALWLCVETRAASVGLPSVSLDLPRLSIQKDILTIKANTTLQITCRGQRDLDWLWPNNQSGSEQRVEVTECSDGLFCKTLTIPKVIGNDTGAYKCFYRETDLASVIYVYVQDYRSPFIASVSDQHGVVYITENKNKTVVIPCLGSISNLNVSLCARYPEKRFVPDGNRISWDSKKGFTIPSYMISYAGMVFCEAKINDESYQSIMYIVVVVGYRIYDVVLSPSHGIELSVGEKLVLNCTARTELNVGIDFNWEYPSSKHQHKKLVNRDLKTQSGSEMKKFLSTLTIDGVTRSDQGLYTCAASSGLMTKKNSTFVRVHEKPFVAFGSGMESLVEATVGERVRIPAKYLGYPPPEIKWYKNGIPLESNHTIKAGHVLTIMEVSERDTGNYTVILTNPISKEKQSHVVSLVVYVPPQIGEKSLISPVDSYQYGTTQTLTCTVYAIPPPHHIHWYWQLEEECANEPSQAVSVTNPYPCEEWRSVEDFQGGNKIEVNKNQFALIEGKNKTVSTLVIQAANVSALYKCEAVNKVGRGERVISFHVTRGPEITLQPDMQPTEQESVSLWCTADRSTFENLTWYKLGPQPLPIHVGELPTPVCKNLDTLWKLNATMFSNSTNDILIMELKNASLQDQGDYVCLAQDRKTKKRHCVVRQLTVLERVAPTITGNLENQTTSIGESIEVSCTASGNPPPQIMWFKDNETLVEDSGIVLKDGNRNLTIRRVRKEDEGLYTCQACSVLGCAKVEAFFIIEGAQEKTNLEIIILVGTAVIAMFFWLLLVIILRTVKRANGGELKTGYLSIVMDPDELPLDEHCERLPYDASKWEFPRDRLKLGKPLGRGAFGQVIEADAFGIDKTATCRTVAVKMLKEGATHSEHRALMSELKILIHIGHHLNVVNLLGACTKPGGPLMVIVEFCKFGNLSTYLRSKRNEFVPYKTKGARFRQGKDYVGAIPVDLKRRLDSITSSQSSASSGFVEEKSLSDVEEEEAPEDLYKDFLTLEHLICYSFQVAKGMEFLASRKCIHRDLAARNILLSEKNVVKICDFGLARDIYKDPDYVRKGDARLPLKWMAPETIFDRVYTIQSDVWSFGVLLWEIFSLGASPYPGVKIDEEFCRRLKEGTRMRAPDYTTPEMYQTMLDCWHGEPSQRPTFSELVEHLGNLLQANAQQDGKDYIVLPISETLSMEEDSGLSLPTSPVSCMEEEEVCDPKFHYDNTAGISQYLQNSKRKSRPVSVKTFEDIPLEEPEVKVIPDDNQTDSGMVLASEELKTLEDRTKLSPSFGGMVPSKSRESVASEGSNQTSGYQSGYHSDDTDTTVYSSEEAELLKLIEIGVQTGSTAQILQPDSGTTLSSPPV
human Sirtuin 2 (SIRT2), SIRT2 (gene 22933), sequence (Q8IXJ6 whole entry, looked up): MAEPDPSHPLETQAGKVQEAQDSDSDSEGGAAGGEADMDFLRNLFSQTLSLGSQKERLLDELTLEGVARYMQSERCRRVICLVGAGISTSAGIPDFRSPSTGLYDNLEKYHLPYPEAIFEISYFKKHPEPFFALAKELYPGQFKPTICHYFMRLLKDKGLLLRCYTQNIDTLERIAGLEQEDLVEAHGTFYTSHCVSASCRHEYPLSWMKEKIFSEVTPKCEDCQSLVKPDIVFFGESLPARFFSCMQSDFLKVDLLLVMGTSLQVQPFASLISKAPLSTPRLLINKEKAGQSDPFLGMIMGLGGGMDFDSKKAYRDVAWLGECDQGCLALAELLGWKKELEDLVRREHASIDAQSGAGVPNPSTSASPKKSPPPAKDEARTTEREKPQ
human Sirtuin 1 (SIRT1), SIRT1 (gene 23411), sequence (Q96EB6 whole entry, looked up): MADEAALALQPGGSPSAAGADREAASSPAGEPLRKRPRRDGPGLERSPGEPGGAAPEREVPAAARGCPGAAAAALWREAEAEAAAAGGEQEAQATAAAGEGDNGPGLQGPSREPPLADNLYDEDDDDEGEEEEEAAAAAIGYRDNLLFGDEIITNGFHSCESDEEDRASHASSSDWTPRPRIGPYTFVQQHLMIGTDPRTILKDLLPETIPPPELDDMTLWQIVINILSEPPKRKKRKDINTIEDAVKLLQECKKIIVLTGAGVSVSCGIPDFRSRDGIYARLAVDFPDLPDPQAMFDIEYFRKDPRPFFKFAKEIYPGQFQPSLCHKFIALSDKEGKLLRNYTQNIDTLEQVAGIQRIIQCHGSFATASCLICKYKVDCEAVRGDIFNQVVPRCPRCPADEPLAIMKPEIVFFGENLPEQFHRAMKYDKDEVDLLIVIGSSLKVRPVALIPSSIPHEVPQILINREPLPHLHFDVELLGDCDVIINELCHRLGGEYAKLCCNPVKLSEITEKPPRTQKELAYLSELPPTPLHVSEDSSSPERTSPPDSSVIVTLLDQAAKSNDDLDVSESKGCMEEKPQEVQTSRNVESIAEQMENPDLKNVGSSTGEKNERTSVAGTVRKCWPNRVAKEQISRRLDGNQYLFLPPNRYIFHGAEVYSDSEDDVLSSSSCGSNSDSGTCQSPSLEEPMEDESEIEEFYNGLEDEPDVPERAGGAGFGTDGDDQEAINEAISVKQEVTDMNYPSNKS
rabbit Imidazoline 2 Central (I2C), CKB (gene 100009085), sequence (P00567 whole entry, looked up): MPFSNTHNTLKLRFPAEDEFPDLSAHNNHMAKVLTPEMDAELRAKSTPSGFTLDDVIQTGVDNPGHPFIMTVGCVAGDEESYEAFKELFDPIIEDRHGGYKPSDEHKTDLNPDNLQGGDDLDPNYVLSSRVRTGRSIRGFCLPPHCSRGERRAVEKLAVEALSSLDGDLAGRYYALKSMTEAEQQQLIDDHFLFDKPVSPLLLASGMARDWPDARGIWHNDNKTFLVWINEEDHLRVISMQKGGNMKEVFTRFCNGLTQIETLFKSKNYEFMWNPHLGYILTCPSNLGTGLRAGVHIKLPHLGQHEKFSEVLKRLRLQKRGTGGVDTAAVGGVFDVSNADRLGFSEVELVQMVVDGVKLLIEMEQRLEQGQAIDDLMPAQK
human Sirtuin 3 (SIRT3), SIRT3 (gene 23410), sequence (Q9NTG7 whole entry, looked up): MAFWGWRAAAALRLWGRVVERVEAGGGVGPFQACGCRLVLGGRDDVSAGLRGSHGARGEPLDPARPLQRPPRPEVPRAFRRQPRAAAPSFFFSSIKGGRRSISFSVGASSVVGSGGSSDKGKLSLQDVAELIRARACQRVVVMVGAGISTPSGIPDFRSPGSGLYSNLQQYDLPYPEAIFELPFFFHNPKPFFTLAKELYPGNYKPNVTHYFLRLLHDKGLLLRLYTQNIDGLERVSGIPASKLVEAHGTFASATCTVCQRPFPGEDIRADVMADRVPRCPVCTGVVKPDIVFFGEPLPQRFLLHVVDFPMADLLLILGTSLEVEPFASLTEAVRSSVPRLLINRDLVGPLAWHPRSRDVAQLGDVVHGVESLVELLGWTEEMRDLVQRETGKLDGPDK

Usually AC50 stands for the concentration at which the activity in the assay is half-maximal. For the molecule `CCN(CC)CCNc1ccc(CNC=O)c2sc3ccc(OC)cc3c(=O)c12`, the outcome in [1], in assay [2], in [3], in assay [4], in assay [5] and in assay [6] was inactive. Also, the AC50 is 4.38 µM (active) in [7] and 5.83 µM (active) in [8].
As for `CC(C)(C)c1cccc(C(C)(C)C)c1O`, the outcome in [1] and in assay [9] was inactive.
As to `CN1CCN(c2ccccc2/C=C2\SCCN(c3ccc(Cl)c(Cl)c3)C2=O)CC1`, the outcome in assay [10] was inactive. Moreover, in [11], the AC50 is 1.9 µM (active).
Consider `NC(=O)N1C(=O)C(C(=O)c2cc(Cl)cs2)c2cc(F)c(Cl)cc21` (stereo unspecified), for which the result in assay [4], in assay [10] and in assay [7] was inactive. For the same molecule, in assay [12], the AC50 is 0.585 µM (active).
Turning to `CCCCCCCC(=O)O`, the molecule was called inactive in assay [1], in assay [4], in [13] and in [8]. Further, the AC50 in assay [2] was 6.65 µM (active).
Regarding `COCC(C)OCC(C)O` (stereo unspecified), the molecule was called inactive in assay [1], in [2] and in [14].
On to `CC(C)(C)c1ccc(O)c(C(C)(C)C)c1`, for which the outcome in assay [6] and in [7] was inactive.
Regarding `CC1=C(/C=C/C(C)=C/C=C/C(C)=C/C(=O)O)C(C)(C)CCC1`, the call in assay [9] and in assay [4] was inactive.
As to `Oc1cccc(O)c1`, the AC50 in assay [15] was 10.4 µM (active).
On to `CCC(=C(c1ccc(O)cc1)c1ccc(OCCN(C)C)cc1)c1ccccc1`, for which the molecule was classed as inactive in [3]. Also, the AC50 in assay [4] was 0.408 µM (active).
For the molecule `COc1ccc([N+](=O)[O-])cc1N`, the AC50 in [15] is 12.2 µM (active).
Regarding `Cc1oc(-c2ccccc2)nc1CCOc1ccc(C[C@H](Nc2ccccc2C(=O)c2ccccc2)C(=O)O)cc1`, the AC50 was 18.3 µM (active) in assay [1] and 26.5 µM (active) in assay [15]. The outcome in assay [16], in assay [12] and in assay [13] was inactive.
`O=C(O)Cc1cc(I)c(Oc2cc(I)c(O)c(I)c2)c(I)c1`: the molecule was called inactive in assay [14], in assay [9], in assay [5], in assay [6] and in [7]. Besides, the AC50 in assay [17] is 1.6 µM (active).
As for `CC(C)CCCCCCOC(=O)CCCCC(=O)OCCCCCCC(C)C`, the result in assay [10] was inactive.
As to `CN1CCC[C@H]1c1cccnc1`, in assay [8], the molecule was called inactive.
Turning to `N#C[C@@H]1CC(F)(F)CN1C(=O)CNC1CC2CCC(C1)N2c1ncccn1` (stereo partly specified), the outcome in [15] was inactive.
